# Measured values from PubChem BioAssay (EPA / NIEHS).
# Several values for one entry are separate records, joined by “and”; a condition that tells them apart may be missing. Equal entries are not always repeated. Records with an inconclusive call do not appear. More than one record can exist for a structure, and the calls need not agree. Activity calls are given as the source filed them. How the source made its calls: active means hit-call score of the fitted dose curve at least 0.9, where 1 is the maximum; inconclusive means response in the unintended direction; inactive means score below 0.9.
# Biological target: Cellular tumor antigen p53 (Homo sapiens) (UniProt P04637)
# Sequence (P04637 whole entry, looked up): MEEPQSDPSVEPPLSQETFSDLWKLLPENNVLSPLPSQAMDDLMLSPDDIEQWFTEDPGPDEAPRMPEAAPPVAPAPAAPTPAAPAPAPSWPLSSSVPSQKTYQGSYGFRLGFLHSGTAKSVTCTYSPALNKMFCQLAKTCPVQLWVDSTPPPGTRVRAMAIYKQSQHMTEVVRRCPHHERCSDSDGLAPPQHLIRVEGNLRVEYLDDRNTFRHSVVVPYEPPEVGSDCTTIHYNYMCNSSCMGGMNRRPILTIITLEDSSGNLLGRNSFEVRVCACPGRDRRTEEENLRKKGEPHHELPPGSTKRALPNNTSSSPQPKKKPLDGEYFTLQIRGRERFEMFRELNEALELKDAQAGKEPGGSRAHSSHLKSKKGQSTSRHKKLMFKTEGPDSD
# Test: TOX21_p53_BLA_p4_ratio: Tox21 HCT-116 p53 Agonism Beta-lactamase Assay, Ratio, Phase 4 (AID 2283601)
# How it was run: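 HCT116 cells carrying an inducible beta-lactamase reporter were plated at 4000 cells/well, rested 5 h, then exposed to compounds in DMSO (217-fold dilution) for 16 h at 37C. CCF4-AM substrate was loaded 2 h at room temperature; 460/530 nm emission ratio scored gain-of-signal versus DMSO.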
Structure (SMILES),outcome,AC50
O=C1OC[C@H](Cc2cccc(O)c2)[C@H]1Cc1cccc(O)c1,inactive,
CC(C)CCCCCCCCCCCCCCC(=O)O,inactive,
CC1(C)C2=CCCC(C)(C)[C@]23CC[C@H]1C3,inactive,
CCOC(=O)c1ccc(N)cc1,inactive,
O=C1c2ccccc2C(=O)c2c(O)ccc(O)c21,inactive,
OCC(O)c1ccccc1 (stereo not given),inactive,
[O-]n1ccccc1=S.[O-]n1ccccc1=S.[Zn+2],,21.1 µM (active) [middle of 4 runs]
O=c1c(O)c(-c2ccc(O)cc2)oc2cc(O)cc(O)c12,inactive,
CC(=O)Nc1ccc(C(=O)CCl)cc1,inactive,79.4 µM (active)
CCOc1ccc(N=Nc2ccc(C=Cc3ccc(N=Nc4ccc(OCC)cc4)cc3S(=O)(=O)O)c(S(=O)(=O)O)c2)cc1,inactive,
CS(=O)(=O)OCCCCOS(C)(=O)=O,inactive,
N#Cc1cscn1,inactive,
N[C@@H](Cc1cc(I)c(Oc2cc(I)c(O)c(I)c2)c(I)c1)C(=O)O,inactive,39.8 µM (active)
O=C(O)c1ccc(O)cc1,inactive,
CCCCCCCCc1ccc(S(=O)(=O)O)cc1,inactive,
COc1ccc(N=Nc2cc(C)c(N=Nc3ccc(S(=O)(=O)O)cc3)cc2OC)cc1,inactive,

Structure (SMILES),outcome,AC50
Nc1ccc(N)c2c1C(=O)c1ccccc1C2=O,,13 µM (active)
C=C1CC[C@H](O)C/C1=C/C=C1\CCC[C@]2(C)[C@@H]([C@H](C)/C=C/[C@H](C)C(C)C)CC[C@@H]12,inactive,
COc1ccccc1N=Nc1c(S(=O)(=O)O)cc2cc(S(=O)(=O)O)cc(NC(C)=O)c2c1O,inactive,
CCc1cc(C(C)(C)C)c(O)c(C(C)(C)C)c1,inactive,
CCCCCCCCCCCCCCN(CCO)CCO,inactive,
CC1CC(O)CC(C)(C)C1 (stereo not given),inactive,
CCOc1ccccc1O,inactive,
O=C(Nc1ccc2c(O)c(N=Nc3ccc(N=Nc4ccc(S(=O)(=O)O)cc4)cc3)c(S(=O)(=O)O)cc2c1)c1ccccc1,inactive,
CCCCC(CC)COC(=O)c1ccc(O)cc1 (stereo not given),,86 µM (active) and 72.3 µM (active)
O=C(O)CCCCCCCCC(=O)O,inactive,
CCc1cc(Cc2cc(CC)cc(C(C)(C)C)c2O)c(O)c(C(C)(C)C)c1,,10.8 µM (active)
Cc1ccc(S(=O)(=O)Oc2ccc(N=Nc3ccc(-c4ccc(N=Nc5c(O)ccc6cc(S(=O)(=O)O)cc(S(=O)(=O)O)c56)c(C)c4)cc3C)cc2)cc1,inactive,
CSCCC=O,inactive,
CCCCCC(C=O)=Cc1ccccc1,inactive,
CCCCCCCCC=CCCCCCCCC1=NCCN1CCO,,87.8 µM (active)
Cc1cc(C)nc(NS(=O)(=O)c2ccc(N)cc2)n1,inactive,

# Test system: Thyroperoxidase (TPO), gene 54314
# Test: CCTE_Simmons_AUR_rTPO: CCTE's Amplex UltraRed Assay for Thyroperoxidase (TPO) Inhibition, Simmons Lab (AID 2283662);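 on AC50: potency for loss of signal meaning inhibition of peroxidase activity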
# How it was run: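 Rat thyroid microsomal TPO + 25 uM AUR in 200 mM K phosphate; cpd 5 nM–87.5 uM [final], 8 conc, 0.5% DMSO; 300 uM H2O2 starts rxn; 37C dark 30 min; endpoint FI 544/590 nm; n=3.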
Structure (SMILES),AC50,outcome
O=C1OC[C@H](Cc2cccc(O)c2)[C@H]1Cc1cccc(O)c1,7.74 µM (active),
CC(C)CCCCCCCCCCCCCCC(=O)O,43.8 µM (active),
CCOC(=O)c1ccc(N)cc1,22.2 µM (active),
Oc1ccc2cc(SSc3ccc4cc(O)ccc4c3)ccc2c1,2.45 µM (active),
[O-]n1ccccc1=S.[O-]n1ccccc1=S.[Zn+2],3.72 µM (active),
O=c1c(O)c(-c2ccc(O)cc2)oc2cc(O)cc(O)c12,0.0805 µM (active),
Cc1cc(S(=O)(=O)O)ccc1N=Nc1c(O)ccc2ccccc12,35 µM (active),
CCOc1ccc(N=Nc2ccc(C=Cc3ccc(N=Nc4ccc(OCC)cc4)cc3S(=O)(=O)O)c(S(=O)(=O)O)c2)cc1,30.2 µM (active),
CS(=O)(=O)OCCCCOS(C)(=O)=O,30.6 µM (active),
CC(C)NCC(O)COc1ccc(CC(N)=O)cc1 (stereo not given),,inactive
Nc1ccc2cc(S(=O)(=O)O)cc(O)c2c1N=Nc1ccccc1C(F)(F)F,20.2 µM (active),
CC(CN=Cc1ccccc1O)N=Cc1ccccc1O (stereo not given),26 µM (active),
O=C(O)c1ccc(O)cc1,35.3 µM (active),
CCCCCCCCc1ccc(S(=O)(=O)O)cc1,43.8 µM (active),
COc1ccc(N=Nc2cc(C)c(N=Nc3ccc(S(=O)(=O)O)cc3)cc2OC)cc1,53.9 µM (active),
C=C1CC[C@H](O)C/C1=C/C=C1\CCC[C@]2(C)[C@@H]([C@H](C)/C=C/[C@H](C)C(C)C)CC[C@@H]12,41.3 µM (active),

Structure (SMILES),AC50,outcome
COc1ccccc1N=Nc1c(S(=O)(=O)O)cc2cc(S(=O)(=O)O)cc(NC(C)=O)c2c1O,34.8 µM (active),
CCc1cc(C(C)(C)C)c(O)c(C(C)(C)C)c1,4.83 µM (active),
CCCCCCCCCCCCCCN(CCO)CCO,44.8 µM (active),
CCOc1ccccc1O,19.1 µM (active),
O=C(Nc1ccc2c(O)c(N=Nc3ccc(N=Nc4ccc(S(=O)(=O)O)cc4)cc3)c(S(=O)(=O)O)cc2c1)c1ccccc1,32.7 µM (active),
CCCCC(CC)COC(=O)c1ccc(O)cc1 (stereo not given),44.7 µM (active),
CN(C)c1cccc(O)c1,1.34 µM (active),
O=C(O)CCCCCCCCC(=O)O,,inactive
CCc1cc(Cc2cc(CC)cc(C(C)(C)C)c2O)c(O)c(C(C)(C)C)c1,1.8 µM (active),
Cc1ccc(S(=O)(=O)Oc2ccc(N=Nc3ccc(-c4ccc(N=Nc5c(O)ccc6cc(S(=O)(=O)O)cc(S(=O)(=O)O)c56)c(C)c4)cc3C)cc2)cc1,18.2 µM (active),
CSCCC=O,43.8 µM (active),
CCCCCC(C=O)=Cc1ccccc1,19.4 µM (active),
CCc1ccc(O)cc1,,inactive
CCCCCCCCC=CCCCCCCCC1=NCCN1CCO,37.9 µM (active) and 8.64 µM (active),
Cc1cc(C)nc(NS(=O)(=O)c2ccc(N)cc2)n1,14.3 µM (active),
